Measurements from publication PMC7826789 (International Journal of Molecular Sciences, 2021).

Each molecule was assayed on T1, ASK1. Settings: Compound Concentration (nM):1000.
T1 construct: gene MAP3K5
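Further: KINOMEscan scanMAX binding as percent activity remaining versus control; lower means stronger binding.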

| Structure (SMILES) | Percent Control |
| --- | --- |
| Cl.O=C(Nc1ccc(Oc2ccc3[nH]c(NC(=O)c4ccco4)nc3c2)cc1)Nc1cc(C(F)(F)F)ccc1F [GW683134A] | 100% |
| O=C(Nc1n[nH]c2nc(-c3ccc(O)cc3)c(Br)cc12)C1CC1 [SB-725317] | 100% |
| COc1cc2ncnc(Nc3ccc4c(cnn4Cc4ccccc4)c3)c2cc1OC.Cl [GW282449A] | 100% |
| CN(C)CCNC(=O)Nc1ccc(N(C)c2ccnc(Nc3ccc(CS(C)(=O)=O)cc3)n2)cc1.Cl [GW830900A] | 100% |
| CC1=C(C(=O)Nc2ccc3[nH]ncc3c2)C(c2ccc(Cl)c(Cl)c2)CC(=O)N1 (stereo not shown) [GSK299115A] | 98% |
| COc1ccc(COc2ccc(Cc3cnc(N)nc3N)cc2OC)cc1 [GW632580X] | 80% |
| CCS(=O)(=O)c1ccc(OC)c(Nc2ncc(-c3cccc(F)c3)o2)c1 [GW621970X] | 100% |
| COc1cc(/C=N/Nc2ncnc3[nH]ncc23)ccc1O [GW578748X] | 100% |
| C/C(Nc1ccc(S(N)(=O)=O)cc1)=C1/C(=O)Nc2ccccc21 [GW335962X] | 100% |
| CN1CCN(C(=O)c2ccc(NC(=O)Nc3ccc(N(C)c4ccnc(Nc5ccc(CS(C)(=O)=O)cc5)n4)cc3)cc2)CC1.Cl [GW830263A] | 100% |
| CC1=C(C(=O)Nc2ccc3[nH]ncc3c2)C(c2ccc3ccccc3c2)CC(=O)N1 (stereo not shown) [GSK270822A] | 98% |
| COc1ccc2cc(-c3c(-c4ccncc4)nc(-c4ccc(S(C)(=O)=O)cc4C)n3C)ccc2c1 [SB-633825] | 83% |
| COc1ccccc1-c1cc(/C=C2\C(=O)Nc3ncc(Br)cc32)cc(Br)c1O [GW442130X] | 98% |
| NS(=O)(=O)c1ccc(N/N=C2\C(=O)Nc3ccc(C(=O)NCc4ccncc4)cc32)cc1 [GW300657X] | 100% |
| Cl.O=C(O[C@H]1CN[C@H](C#Cc2cc3ncnc(Nc4ccc5c(cnn5Cc5ccccc5)c4)c3s2)C1)N1CCOCC1 [GSK200398A] | 100% |
| Cl.O=S1CCN(Cc2ccc(-c3ccc4ncnc(Nc5ccc(OCc6ccccc6)c(F)c5)c4c3)o2)CC1 [GW576924A] | 100% |
| Cl.c1ccc(Cc2nc3ccc(Nc4ncnc5ccccc45)cc3[nH]2)cc1 [GR269666A] | 100% |
| COc1cccc(-c2c[nH]c3c(N/N=C/c4ccncc4)ncnc23)c1 [GW814408X] | 100% |
| Cl.O=C(Nc1ccc(Oc2ccc3[nH]c(NC(=O)c4ccccc4)nc3c2)cc1)Nc1cc(C(F)(F)F)ccc1F [GW709042A] | 100% |
| CCn1c(-c2nonc2N)nc2c(C#CC(C)(C)O)nc(OCCNC)cc21.Cl [GSK949675] | 95% |

| Structure (SMILES) | Percent Control |
| --- | --- |
| CN(C)c1cc2c(Nc3ccc4c(cnn4Cc4ccccc4)c3)ncnc2cn1 [GW282974X] | 100% |
| C[C@@H](Oc1cc(-n2cnc3ccc(OC4CCN(C)CC4)cc32)sc1C(N)=O)c1ccccc1Cl [GSK579289A] | 99% |
| CCc1ccc(Oc2nccc(-c3c(-c4ccc(F)cc4)ncn3C3CCNCC3)n2)cc1 [SB-242719] | 84% |
| NS(=O)(=O)c1ccc(N/N=C2\C(=O)Nc3ccc(-c4cnco4)cc32)cc1 [GW276655] | 100% |
| COc1cc(C)c(N(C)C(=O)CN(C)C)cc1Nc1nc(Nc2cccc(F)c2C(N)=O)c2cc[nH]c2n1 [GSK2219385] | 100% |
| COc1ccc2[nH]c3c4[nH]c5ccc(OC)cc5c4c4c(c3c2c1)C(=O)NC4=O [GW296115X] | 83% |
| COc1cc(C=NNc2ncnc3c2cnn3-c2ccccc2)ccc1O [GW513184X] | 100% |
| NS(=O)(=O)c1ccc(N/N=C2\C(=O)Nc3ccc(Cl)cc32)cc1 [GW280670X] | 100% |
| COc1cc(N2CCN(C(C)C)CC2)ccc1Nc1nc(Nc2ccc(F)cc2C(=O)NC[C@@H](O)CO)c2cc[nH]c2n1 [GSK1392956A] | 100% |
| Cc1cc(O)cc(C)c1/C=C/c1cncc(C(N)=O)c1 [GW435821X] | 100% |
| COC(=O)Nc1nc2ccc(Oc3ccc(NC(=O)Nc4cc(C(F)(F)F)ccc4F)cc3)cc2s1.Cl [GW693917A] | 100% |
| CC(C)COC(=O)c1ccc2c(c1)/C(=C/Nc1ccc(S(N)(=O)=O)cc1)C(=O)N2 [GW416981X] | 100% |
| CCS(=O)(=O)c1ccc(OC)c(Nc2ncc(-c3cccc(OC)c3)o2)c1 [GW580509X] | 100% |
| COc1cccc(-n2ncc3c(N/N=C/c4ccncc4)ncnc32)c1 [GW784752X] | 100% |
| COc1ccc2c(-c3ccnc(Nc4cccc(OC(F)(F)F)c4)n3)cnn2n1 [GW810372X] | 100% |
| O=C1Nc2ccc(C(=O)c3ccco3)cc2C1=Cc1cc(Cl)c(O)c(Cl)c1 [GW406108X] | 100% |
| NS(=O)(=O)c1ccc(Nc2ncc(-c3ccccc3)o2)cc1 [GW572399X] | 100% |
| COc1cc2ncn(-c3cc(O[C@H](C)c4ccccc4Cl)c(C(N)=O)s3)c2cc1OC [GSK237701A] | 100% |
| Nc1ncnc2occ(-c3ccc(NC(=O)Nc4cc(C(F)(F)F)ccc4F)cc3)c12 [GW770249X] | 100% |
| NS(=O)(=O)c1ccc(N/N=C2\C(=O)Nc3ccc(C(=O)NCCc4c[nH]cn4)cc32)cc1 [GW300660X] | 100% |
